PubChem BioAssay (NCI)
This is part of a sample that, as a whole, favours compounds with a hit. Of some 83,000 tested, about 20% had one in any assay.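 Treatment: one concentration, 48 hours, 96-well format. Scoring: percent growth, with anything below 10 considered active.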 Unmarked numbers belong to inactive results. Activity calls are given as the source filed them.

Test system: SR leukemia
Test: NCI-60 one-dose screen, 48 h (100 = growth as untreated, 0 = no growth, -100 = all killed)
Settings: 10 µM unless noted

Row | SMILES | growth
1 | O=C(N/N=C/c1ccc(Oc2ccccc2)cc1)c1cnn2c1NC(c1ccccc1)C2 (centres undefined) | 31%
2 | NC1=NN=C(N)C1=Cc1cc2ccccc2n2nnnc12 | 94.4%
3 | CCSCC1CC(O)(c2ccccc2)CC(c2ccc(F)cc2)O1 (centres undefined) | -22% (active)
4 | Cc1cccc(NC(=O)Nc2ccc(-n3cnc4cc(-c5ccc(O)cc5)ccc43)cc2)c1 | 19.7%
5 | COc1ccc(/C=C(\C#N)n2nc3cccc(F)c3n2)cc1 | 82.4%
6 | Nc1n[nH]c2cccc(C#Cc3cccc(C(=O)Nc4cccc(C(F)(F)F)c4)c3)c12 | 72%
7 | O=C(Nc1ccccc1C(=O)N/N=C(\c1ccccc1)c1ccccn1)c1ccc(F)cc1 | 14.4%
8 | C=C1C(=O)O[C@H]2[C@H]1CC/C(C(=O)NCCCCCNC(=O)/C1=C/CC[C@@]3(C)O[C@H]3[C@H]3OC(=O)C(=C)[C@@H]3CC1)=C\CC[C@@]1(C)O[C@@H]21 | 83.6%
9 | N#Cc1c(NCc2ccccc2I)sc2c1CCCCC2 | 93.8%
10 | C=C1C(=O)O[C@H]2[C@H]1CC/C(COC(=O)NCC(C)c1ccc(CC(C)C)cc1)=C\CC[C@@]1(C)O[C@@H]21 (some centres undefined) | -2.59% (active)
11 | Cc1cc(C(=O)/C=C/c2ccc[nH]2)ccc1-n1ccc(C(F)(F)F)n1 | 28.4%
12 | C=C1C(=O)O[C@H]2[C@H]1CC/C(CNC(=O)/C=C/c1cccc(OC)c1)=C\CC[C@@]1(C)O[C@@H]21 | 8.06% (active)
13 | COc1cc(/C=N/NC(=O)c2cnn3c2NC(c2ccccc2)C3)ccc1Oc1ccccc1 (centres undefined) | 18%
14 | COc1cc(C2=C(c3cn(C)c4ccccc34)COC2=O)cc(OC)c1OC | 8.24% (active)
15 | COc1cc(/C=C\C(=O)O)ccc1OCc1ccccc1 | 97.7%
16 | COc1cc2c(=O)n(CCN)c3c4cc5c(cc4ccc3c2cc1OC)OCO5 | -26% (active)
17 | CCCCCN1C=C/C(=C\C(=O)N(C)c2ccc(OC(F)(F)F)cc2)c2ccccc21 | 100%
18 | CN(C)CC(O)c1ccc(/C=C/c2ccc(Cl)cc2)cc1 (centres undefined) | -38.8% (active)

Test system: RPMI-8226 leukemia
Test: as above
Settings: 10 µM unless noted

Row | SMILES | growth
19 | CCCOC(=O)N[C@H]1CCc2c(Cl)c(OC)c(OC)c(OC)c2-c2ccc(SC)c(=O)cc21 | -2.97% (active)
20 | CCCCCCOc1ccc(/C=N/Nc2cc(C)nc3ccc(Cl)cc23)cc1 | -35.3% (active)
21 | Nc1c(C(=O)Nc2cccc3cnccc23)sc2nc3c(cc12)CN(Cc1ccccc1)CC3 | 99.7%
22 | Cc1cnc(C(=O)Nc2nc3ccc(S(=O)(=O)Nc4ccc(C(C)(C)C)cc4)cc3[nH]2)cn1 | 18.6%
23 | CCN1CCN(CCNc2nccc(-c3c(-c4cccc(OC)c4)nc4occn34)n2)S1(=O)=O | 96.2%
24 | CCCCOc1ccc(/C=N/Nc2cc(C)nc3ccc(Br)cc23)cc1 | -15.9% (active)
25 | O=C(Nc1ccc(NC(=O)c2cc(=O)[nH]c3ccccc23)cc1)Nc1cccc(Cl)c1 | 96.3%
26 | Oc1ccc(C(c2ccc(O)cc2)c2ccc(Br)cn2)cc1 | 119%
27 | CCOC(=O)[C@@H]1CCCN(S(=O)(=O)c2ccc(S(=O)(=O)N(CC)CC)c(F)c2)C1 | 61%
28 | N#Cc1cccc(-c2ccc3c(c2)NC(=O)/C3=C\c2ccc[nH]2)c1 | 54.1%
29 | O=[N+]([O-])c1cc(Br)c2cccc3c2c1CC3 | 109%
30 | NS(=O)(=O)c1ccc(Cn2c(SCC(=O)N/N=C/c3ccccc3O)nc3ccccc3c2=O)cc1 | 49.7%
31 | CCNC(=O)Oc1ccc(/C(=C(\C)c2ccccc2)c2ccc(OCCN(CC)CC)cc2)cc1 | 74.6%
32 | COc1ccc(C(=O)/C=C/c2cc3ccccc3n3nnnc23)cc1 | 98.7%
33 | O=C(N/N=C/c1ccc(Oc2ccccc2)cc1)c1cnn2c1NC(c1ccccc1)C2 (centres undefined) | 75.7%
34 | NC1=NN=C(N)C1=Cc1cc2ccccc2n2nnnc12 | 105%
35 | CCSCC1CC(O)(c2ccccc2)CC(c2ccc(F)cc2)O1 (centres undefined) | 8.79% (active)
36 | Cc1cccc(NC(=O)Nc2ccc(-n3cnc4cc(-c5ccc(O)cc5)ccc43)cc2)c1 | 12.4%
37 | COc1ccc(/C=C(\C#N)n2nc3cccc(F)c3n2)cc1 | 102%
38 | C=C1C(=O)O[C@H]2[C@H]1CC/C(C(=O)NCCCCCNC(=O)/C1=C/CC[C@@]3(C)O[C@H]3[C@H]3OC(=O)C(=C)[C@@H]3CC1)=C\CC[C@@]1(C)O[C@@H]21 | 95.5%
39 | N#Cc1c(NCc2ccccc2I)sc2c1CCCCC2 | 91.9%
40 | COc1cc(/C=N/NC(=O)c2cnn3c2NC(c2ccccc2)C3)ccc1Oc1ccccc1 (centres undefined) | 56.1%
41 | COc1cc(/C=C\C(=O)O)ccc1OCc1ccccc1 | 90.2%

Test system: OVCAR-8 ovarian
Test: as above
Settings: 10 µM unless noted

Row | SMILES | growth
42 | CCCCCN1C=C/C(=C\C(=O)N(C)c2ccc(Oc3ccccc3)cc2)c2ccccc21 | 80.3%
43 | O=C1Nc2cc(-c3ccc(NC(=O)C4CC4)cc3)ccc2/C1=C/c1ccc[nH]1 | 110%
44 | COc1cc2nc(-c3ccc(Cl)cc3)cc(OCCCN3CCCC3)c2cc1OC | 56.2%
45 | CCCOC(=O)N[C@H]1CCc2c(Cl)c(OC)c(OC)c(OC)c2-c2ccc(SC)c(=O)cc21 | 21.6%
46 | CCCCCCOc1ccc(/C=N/Nc2cc(C)nc3ccc(Cl)cc23)cc1 | -36.4% (active)
47 | Nc1c(C(=O)Nc2cccc3cnccc23)sc2nc3c(cc12)CN(Cc1ccccc1)CC3 | 106%
48 | CCCCOc1ccc(/C(C)=N/Nc2cc(C)nc3ccc(Br)cc23)cc1 | 88.4%
49 | Cc1cnc(C(=O)Nc2nc3ccc(S(=O)(=O)Nc4ccc(C(C)(C)C)cc4)cc3[nH]2)cn1 | 29.2%
50 | CCN1CCN(CCNc2nccc(-c3c(-c4cccc(OC)c4)nc4occn34)n2)S1(=O)=O | 99.3%
51 | CCCCOc1ccc(/C=N/Nc2cc(C)nc3ccc(Br)cc23)cc1 | -50.1% (active)
52 | O=c1[nH]nc(-c2ccccc2)c2sc3ncc(-c4ccc(Br)cc4)n3c12 | 46.5%
53 | O=C(Nc1ccc(NC(=O)c2cc(=O)[nH]c3ccccc23)cc1)Nc1cccc(Cl)c1 | 85.9%
54 | N#Cc1cc(-c2nc3ccccc3s2)c(=O)n(NS(=O)(=O)c2ccccc2)c1N | 106%
55 | Oc1ccc(C(c2ccc(O)cc2)c2ccc(Br)cn2)cc1 | 2.17% (active)
56 | CCOC(=O)[C@@H]1CCCN(S(=O)(=O)c2ccc(S(=O)(=O)N(CC)CC)c(F)c2)C1 | 77.8%
57 | N#Cc1cccc(-c2ccc3c(c2)NC(=O)/C3=C\c2ccc[nH]2)c1 | 85.9%
58 | O=[N+]([O-])c1cc(Br)c2cccc3c2c1CC3 | 97%
59 | NS(=O)(=O)c1ccc(Cn2c(SCC(=O)N/N=C/c3ccccc3O)nc3ccccc3c2=O)cc1 | 44.3%
60 | CCNC(=O)Oc1ccc(/C(=C(\C)c2ccccc2)c2ccc(OCCN(CC)CC)cc2)cc1 | 78.3%

Row | SMILES | growth
61 | COc1ccc(C(=O)/C=C/c2cc3ccccc3n3nnnc23)cc1 | 109%
62 | O=C(N/N=C/c1ccc(Oc2ccccc2)cc1)c1cnn2c1NC(c1ccccc1)C2 (centres undefined) | 52.1%
63 | NC1=NN=C(N)C1=Cc1cc2ccccc2n2nnnc12 | 98.1%
64 | CCSCC1CC(O)(c2ccccc2)CC(c2ccc(F)cc2)O1 (centres undefined) | 21.3%
65 | Cc1cccc(NC(=O)Nc2ccc(-n3cnc4cc(-c5ccc(O)cc5)ccc43)cc2)c1 | 17.6%
66 | COc1ccc(/C=C(\C#N)n2nc3cccc(F)c3n2)cc1 | 100%
67 | Nc1n[nH]c2cccc(C#Cc3cccc(C(=O)Nc4cccc(C(F)(F)F)c4)c3)c12 | 76.3%
68 | O=C(Nc1ccccc1C(=O)N/N=C(\c1ccccc1)c1ccccn1)c1ccc(F)cc1 | 17.1%
69 | C=C1C(=O)O[C@H]2[C@H]1CC/C(C(=O)NCCCCCNC(=O)/C1=C/CC[C@@]3(C)O[C@H]3[C@H]3OC(=O)C(=C)[C@@H]3CC1)=C\CC[C@@]1(C)O[C@@H]21 | 103%
70 | N#Cc1c(NCc2ccccc2I)sc2c1CCCCC2 | 88.8%
71 | C=C1C(=O)O[C@H]2[C@H]1CC/C(COC(=O)NCC(C)c1ccc(CC(C)C)cc1)=C\CC[C@@]1(C)O[C@@H]21 (some centres undefined) | -51% (active)
72 | Cc1cc(C(=O)/C=C/c2ccc[nH]2)ccc1-n1ccc(C(F)(F)F)n1 | 85.6%
73 | C=C1C(=O)O[C@H]2[C@H]1CC/C(CNC(=O)/C=C/c1cccc(OC)c1)=C\CC[C@@]1(C)O[C@@H]21 | 3.77% (active)
74 | COc1cc(/C=N/NC(=O)c2cnn3c2NC(c2ccccc2)C3)ccc1Oc1ccccc1 (centres undefined) | 30.7%
75 | COc1cc(C2=C(c3cn(C)c4ccccc34)COC2=O)cc(OC)c1OC | 24.8%
76 | COc1cc(/C=C\C(=O)O)ccc1OCc1ccccc1 | 93.7%
77 | COc1cc2c(=O)n(CCN)c3c4cc5c(cc4ccc3c2cc1OC)OCO5 | -49.9% (active)
78 | CCCCCN1C=C/C(=C\C(=O)N(C)c2ccc(OC(F)(F)F)cc2)c2ccccc21 | 95.3%
79 | CN(C)CC(O)c1ccc(/C=C/c2ccc(Cl)cc2)cc1 (centres undefined) | -34.2% (active)
